Shown is part of a subset that was picked to be rich in hits.
HIV RNase H inh-1 – blocks HIV-1 RNase H cleavage of RNA/DNA duplex. AID 565. hit rate 1.9% among 65,000. RT-RNase H RNA/DNA duplex cleavage, fluorescence. P04585. inhibition, % at 10 µM; in the data active = inhibition above about 50%
RmlC RmlD mix – inhibitors of RmlC and RmlD coupled enzymes. RmlC/RmlD coupled enzyme inhibition, 384-well mixture HTS. inhibition, % at 5.5 µM. hit rate 0.39% among 110,000; in the data active = inhibition above about 30%, passing the limit was not always enough; inconclusive = no clear call, values can overlap the other calls
HIV RNase H inh-2 – confirmation of HIV-1 reverse transcriptase RNase H inhibitors; Recombinant RT RNase H, fluorescent RNA/DNA duplex cleavage; hit rate 39% among 1,000; inhibition, % at 10 µM; shares compounds with HIV RNase H inh-1; AID 651; in the data active = inhibition above about 48%; inconclusive = no clear call, values can overlap the other calls
Of the large screens only hits and unclear results are named; the others gave an inactive call (follow-up assays come after a bar, where shown).

CCOC(=O)c1c(NC(=O)CSc2n[nH]c(N)n2)sc(CC)c1C	none
CCOc1ccccc1C1C(C#N)=C(N)SC(N)=C1C#N	none (no result: RmlC RmlD mix)
N#CC1=C(C2CC2)CC(c2ccccc2)C(C#N)=C1N (stereo not given)	none
CC1CCN(C(=O)CSc2nncn2-c2ccccn2)CC1	HIV RNase H inh-1 75.6 | HIV RNase H inh-2 inactive
c1ccc(Cn2nnc3c(N4CCCC4)ncnc32)cc1	none
CC(C)(C)n1nnnc1C(c1cc2cc3c(cc2[nH]c1=O)OCCO3)N1CCSCC1 (stereo not given)	none
c1ccc(Cc2nnc3sc(-c4ccncc4)nn23)cc1	HIV RNase H inh-1 93 | HIV RNase H inh-2 66
Oc1ccc(/C=N/n2c3ccccc3c3ccccc32)cc1	none (no result: HIV RNase H inh-1)
O=C(c1ccc2c(c1)N(Cc1ccccc1)CCS2)N1CCCCC1	none (no result: HIV RNase H inh-1)
CN(C)c1ccc(NC(=O)CN2C(=O)CC(c3ccccc3)=Nc3ccccc32)cc1	HIV RNase H inh-1 88.7 | HIV RNase H inh-2 inactive
CC(=O)c1sc(N2C(=O)c3oc4ccccc4c(=O)c3C2c2ccc(C)o2)nc1C (stereo not given)	HIV RNase H inh-1 70.8 (no result: RmlC RmlD mix) | HIV RNase H inh-2 inconclusive
O=C(c1cc(S(=O)(=O)N2CCCCC2)ccc1F)N1CCCCC1	none
CC(C)n1c(N2CCN(CC(=O)Nc3ccc4c(c3)OCCO4)CC2)nc2ccccc21	none
CCC1Oc2ccc(C)cc2N(CC(=O)N(Cc2ccc(C)o2)C2CC(C)(C)NC(C)(C)C2)C1=O (stereo not given)	none (no result: HIV RNase H inh-1)
COC(=O)C1=CNC=C(C(=O)OC)C1c1ccc(C(=O)OC)cc1	none
O=C(c1ccc2c3c(cccc13)CC2)N1CCOCC1	none
CCCS(=O)(=O)c1nnnn1-c1cccc(OC)c1	HIV RNase H inh-1 54.6
Cc1cc(C)n2c(=S)[nH]nc2n1	HIV RNase H inh-1 74.4 | HIV RNase H inh-2 66.8
Cc1ccc(CN2C(=O)[C@H]3Cc4c([nH]c5ccccc45)C(C)(C)N3C2=O)cc1	none (no result: HIV RNase H inh-1)
CC1SC(c2ccc(Cl)cc2Cl)NC1=O (stereo not given)	none (no result: HIV RNase H inh-1)
COc1ccc(-c2cc(C(=O)Nc3cc(OC)c(OC)c(OC)c3)no2)cc1OC	HIV RNase H inh-1 80.0 | HIV RNase H inh-2 inactive
COC(=O)c1ccc(Cn2cnc3c(sc4nc(N5CCOCC5)c5c(c43)CCCC5)c2=O)o1	HIV RNase H inh-1 64.4 | HIV RNase H inh-2 inconclusive
CCCCN1C2CCCC1CC(NC(=O)C1CCCCC1)C2 (stereo not given)	none (no result: HIV RNase H inh-1)
Cc1ccc(Cl)cc1N1CCN(S(=O)(=O)c2cnc[nH]2)CC1	none
Cc1cccc(OCC(=O)Nc2cccc(-c3nnc(-c4ccccc4)o3)c2)c1C	HIV RNase H inh-1 71.0 | HIV RNase H inh-2 66.3
COc1ccc(CCn2c(=N)c(C#N)cc3c(=O)n4ccccc4nc32)cc1	HIV RNase H inh-1 54.7 (no result: RmlC RmlD mix) | HIV RNase H inh-2 inactive
CCOC(=O)c1ccc(N=Cc2nc(-c3ccccc3)oc2OC(C)=O)cc1	HIV RNase H inh-1 75.1 | HIV RNase H inh-2 inactive
COc1cccc(OCc2nc3c4cnn(-c5ccccc5)c4ncn3n2)c1	none
Cc1cc(C)n(Cc2ccc(NC(=O)c3c([N+](=O)[O-])c(C)nn3C)cc2)n1	none (no result: HIV RNase H inh-1)
c1ccc(SCc2nc3ccccc3[nH]2)nc1	none
c1ccc(Cc2nnc3sc(-c4cccnc4)nn23)cc1	none
Cc1cc(O)ccc1Nc1nc(-c2sc(N)nc2C)cs1	HIV RNase H inh-1 73 | HIV RNase H inh-2 inactive
CCOC(=O)Cc1csc(-n2sc3ccccc3c2=O)n1	HIV RNase H inh-1 97 | HIV RNase H inh-2 67
Cc1[nH]c(=O)cc2ccccc12	none (no result: RmlC RmlD mix)
Cc1nc(-c2cccc(S(=O)(=O)N3CCOCC3)c2)cs1	HIV RNase H inh-1 78.1 | HIV RNase H inh-2 58.2
CCOc1ccc(Cl)cc1S(=O)(=O)n1nnc2ccccc21	none
N#Cc1c(N)nc(SCC(=O)NC2CCCCC2)c(C#N)c1-c1ccc(Cl)cc1	HIV RNase H inh-1 82 | HIV RNase H inh-2 59
CCC1S/C(=N/C(=O)NC2CCCCC2)NC1=O (stereo not given)	none (no result: HIV RNase H inh-1)
C=CCN1C(=O)CSc2ccc(C(=O)NCCC3=CCCCC3)cc21	none (no result: HIV RNase H inh-1)
CC(=O)Nc1nc2n(n1)C(c1ccccc1)C=C(c1ccccc1)N2 (stereo not given)	none
O=C(CSc1nnc(CNc2ccc(F)cc2)o1)N1CCN(C(=O)c2ccco2)CC1	none
O=C1CC(c2nc3ccccc3[nH]2)CN1c1ccccc1F (stereo not given)	HIV RNase H inh-1 63.2 | HIV RNase H inh-2 inactive
O=C(NCc1ccco1)c1csc2c1CCCCC2	none
Cn1c(=O)c2[nH]c(CCCC(=O)O)nc2n(Cc2ccccc2)c1=S	none (no result: HIV RNase H inh-1)
Cc1noc(C)c1COc1ccc(C(=O)OCC(=O)Nc2ccc3ccccc3c2)cc1	none (no result: HIV RNase H inh-1)
Cn1c(=O)c2c(SCc3cccc(C(F)(F)F)c3)nc(-c3ccco3)nc2n(C)c1=O	none
COc1ccc(C2(O)CC3CCC(C2)N3c2nc(C)cc(C)c2C#N)cc1 (stereo not given)	none
COc1ccc(N2CCN(Cc3cc(=O)oc4cc(C)c(Cl)c(C)c34)CC2)cc1	HIV RNase H inh-1 72 | HIV RNase H inh-2 68
COC(=O)CCC(=O)Nc1ccc(Br)cc1	none
COC(=O)c1[nH]c2ccc(C)cc2c1NC(=O)CN1CCCCC1C (stereo not given)	none (no result: RmlC RmlD mix)
Cc1ccc(-c2cc(C(F)F)n3ncc(C(=O)NCc4ccco4)c3n2)cc1	HIV RNase H inh-1 70 | HIV RNase H inh-2 74
CCCOC(=O)NC(CC)COC(=O)Nc1cc(C)ccc1C (stereo not given)	HIV RNase H inh-1 92.6 | HIV RNase H inh-2 inactive
CC(NC(=O)Nc1nnc(C(F)(F)F)s1)N1C(=O)C2C3C=CC(C3)C2C1=O (stereo not given)	none
Cc1csc(NC(=O)c2c(O)c3c(n(CC(C)C)c2=O)CCCC3)n1	HIV RNase H inh-1 64 | HIV RNase H inh-2 inconclusive
CCc1ccc(C2C(C#N)=C(N)SC(N)=C2C#N)cc1	HIV RNase H inh-1 69.9 | HIV RNase H inh-2 inactive
CCCCOc1ccc(C2C3CN(C(=O)OCC)CC=C3C(C#N)=C(N)C2(C#N)C#N)cc1OC (stereo not given)	HIV RNase H inh-1 84.1 | HIV RNase H inh-2 inactive
COc1ccc(F)cc1S(=O)(=O)Nc1ccc(C)cc1	none
CCOC(=O)Cc1csc(NC(=O)c2sc3nc4c(C)cc(C)cc4cc3c2N)n1	none (no result: HIV RNase H inh-1)
CCOC(=O)c1c(NC(=O)CC2Nc3cc(C)c(C)cc3NC2=O)sc(C)c1C (stereo not given)	none (no result: HIV RNase H inh-1)
CCN(CC)C(=O)C1CC(=O)N(c2ccc(F)c(Cl)c2)C1 (stereo not given)	none
O=C(NCc1ccco1)c1c2c(nc3ccccc13)CCC2	HIV RNase H inh-1 64.8 (no result: RmlC RmlD mix) | HIV RNase H inh-2 inactive
COc1ccc(-c2cc(C(F)(F)F)n3nc(C(=O)NCc4ccco4)c(Cl)c3n2)cc1	none (no result: HIV RNase H inh-1)
Oc1ccc(C=Nc2cccc3ncccc23)c(O)c1	none
Cc1onc(-c2ccccc2Cl)c1C(=O)N1CCN=C1SCc1cccnc1	none
CCOC(=O)c1c(NC(=O)c2noc3c2CCCC3)sc2c1CCCC2	none (no result: RmlC RmlD mix)
O=C(NCc1ccccn1)c1coc(=O)c(Br)c1	RmlC RmlD mix 33.8
COc1ccc2c(c1)N(C)C(=O)CC(c1ccccc1)=N2	none
c1cncc(-c2nc(Oc3ccc(-c4nnco4)cc3)c3c4c(sc3n2)CCCC4)c1	none (no result: RmlC RmlD mix)
CCN=C(NCC)SC1CC(=O)N(c2ccc(F)cc2)C1=O (stereo not given)	none (no result: HIV RNase H inh-1)
CNC(=O)CN(c1ccc(F)cc1)S(=O)(=O)c1cc(C)ccc1OC	none (no result: HIV RNase H inh-1)
Cc1ccc(S(=O)(=O)c2ccc(Oc3cccc(C)c3)cc2)cc1	none (no result: HIV RNase H inh-1)
